HPGD inh – qHTS Assay for Inhibitors of HPGD (15-Hydroxyprostaglandin Dehydrogenase). actives 4.3% (n = 150,000). purified HPGD, NADH fluorescence kinetic, PGE2 substrate. 15-hydroxyprostaglandin dehydrogenase [NAD(+)] (Homo sapiens), P15428. Potency, µM, usual class: inhibitors. AID 894, 2007; active = well fitted inhibition curve with a large enough effect, not every such curve was filed as active; inconclusive = small, poorly fitted or top-dose-only effect, or another doubt; inactive = no such curve, though single readings can be large or run the other way
Target sequence (P15428 whole entry, looked up): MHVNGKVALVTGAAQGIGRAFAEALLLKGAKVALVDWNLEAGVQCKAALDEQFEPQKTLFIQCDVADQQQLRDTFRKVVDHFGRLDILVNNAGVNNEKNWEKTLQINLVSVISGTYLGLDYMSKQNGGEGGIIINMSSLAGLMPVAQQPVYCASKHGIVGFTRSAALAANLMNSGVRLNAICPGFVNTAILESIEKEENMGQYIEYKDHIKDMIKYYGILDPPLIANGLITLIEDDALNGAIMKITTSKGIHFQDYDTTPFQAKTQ
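NADH formation kinetics: reaction with 30 uM PGE2 and 1 mM NAD+ (final), 20 nM enzyme, Tris-HCl pH 8 with Tween 20, after 15 min compound preincubation at room temperature. Fluorescence change, last versus first of five reads.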
HTT ATP protect – qHTS Multiplex Assay to Identify Dual Action Probes in a Cell Model of Huntington: Cytoprotection (ATP) | PC12 HTT-Q103 induced, cytoprotection, ATP luminescence, 40 h | Potency, µM (top dose mostly 56.4 µM), hits mostly activators | actives 0.14% (n = 230,000) | AID 1471, 2008; note: nearly all actives have a fitted effect of over 45% in size
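Cells were plated at 1500 per well in phenol red-free DMEM with 5% equine and 5% calf serum. Tebufenozide (100 nM final) and compounds were added, then ATPlite reagent, and luminescence was read.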
ALDH1A1 inh – qHTS Assay for Inhibitors of Aldehyde Dehydrogenase 1 (ALDH1A1); actives 7.3% (n = 220,000); Aldehyde dehydrogenase 1A1 (Homo sapiens), P00352; Purified ALDH1A1, NADH fluorescence, propionaldehyde substrate; Potency, µM (doses to about 75.3 µM), usual class: inhibitors; AID 1030, 2008; active = well fitted inhibition curve with a large enough effect, not every such curve was filed as active; inconclusive = small, poorly fitted or top-dose-only effect, or another doubt; inactive = no such curve, though single readings can be large or run the other way
Target sequence (P00352 whole entry, looked up): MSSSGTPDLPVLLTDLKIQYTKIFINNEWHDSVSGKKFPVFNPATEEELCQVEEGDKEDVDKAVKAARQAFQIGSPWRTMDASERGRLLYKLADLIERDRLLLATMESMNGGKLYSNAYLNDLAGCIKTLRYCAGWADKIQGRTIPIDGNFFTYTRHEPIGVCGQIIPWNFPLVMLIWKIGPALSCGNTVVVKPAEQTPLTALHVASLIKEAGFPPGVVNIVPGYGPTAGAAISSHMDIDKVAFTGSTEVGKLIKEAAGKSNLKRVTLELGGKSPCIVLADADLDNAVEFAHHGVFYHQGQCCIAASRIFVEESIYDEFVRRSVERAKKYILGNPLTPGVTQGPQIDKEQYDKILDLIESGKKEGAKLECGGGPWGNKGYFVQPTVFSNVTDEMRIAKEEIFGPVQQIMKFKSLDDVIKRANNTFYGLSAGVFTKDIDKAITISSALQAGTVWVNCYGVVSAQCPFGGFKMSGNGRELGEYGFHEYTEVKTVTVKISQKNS
IMPase Li cell – qHTS Assay for Identifying the Cell-Membrane Permeable IMPase Inhibitors: Potentiation with Lithium | CHO-M1 cells, IP1 TR-FRET (IP-One), carbachol + lithium | Potency, µM (top dose mostly 59.4 µM), most hits filed as inhibitors | actives 0.35% (n = 210,000);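 note: IP1 builds up when IMPase is blocked and the TR-FRET signal falls; nearly all actives have a fitted effect of over 50% in size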
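Concentration–response in CHO-M1 cells, lithium-potentiated; 30 min at 37C. IP1 detected by competitive TR-FRET after 10 min lysis at RT. Hill-fitted AC50.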
HTT aggregate – qHTS Multiplex Assay to Identify Dual Action Probes in a Cell Model of Huntington: Aggregate Formation (GFP); PC12 HttQ103-GFP aggregates, Acumen cytometry, 40 h; Potency, µM (top dose mostly 46.1 µM), usual class: inhibitors; actives 1.1% (n = 220,000); AID 1688, 2009; note: nearly all actives have a fitted effect of over 60% in size
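Aggregate formation scored by laser-scanning cytometer (488 excitation, 500–530 emission) in lysed PC12 cells expressing Q103-GFP after 100 nM tebufenozide induction; library tested in dose series, with ATPLite reagent added in the multiplex.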
IMPase inh – qHTS Assay for Identifying the Cell-Membrane Permeable IMPase Inhibitors; 120,000 tested, under 10 active; Inositol monophosphatase 1 (Rattus norvegicus), P97697; CHO-M1 cells, IP1 accumulation, HTRF TR-FRET ratio; AID 901, 2007; inhibition (IP1 accumulation), % at 46.1 µM; active = well fitted curve in the direction sought with a large enough effect in the signal ratio, not every such curve was filed as active; inconclusive = small, poorly fitted or top-dose-only effect, or a change in a side signal; inactive = no such curve, though single readings can be large or run the other way; the % refers to the signal ratio;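 note: cells stimulated with carbachol in lithium chloride buffer; higher means more IMPase inhibition seen as more IP1 and lower FRET ratio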
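Elevated IP1 in lysates lowers TR-FRET signal (665/620 ratio and 620 channel reported). Cells were CHO-M1, given carbachol (50 uM as added) plus 50mM LiCl, pH 7.4, 30 min, 37C; compounds titrated up to 46 uM; AC50 by Hill equation.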
Hits are given with their value; - = inactive; ? = inconclusive; . = not tested or not shown; [ ] = another dose, or the depositor's remark. Sampled rows, rich in hits. Any-hit rate of the full collection: about 9.4%. Unless noted, calls come from the whole dose curve; as a rule, active = well fitted curve in the direction sought with a large enough effect; inconclusive = small, poorly fitted or top-dose-only effect, or another doubt; inactive = no such curve, though single readings can be large; an effect the other way counts as inactive or inconclusive.

SMILES	HPGD inh	HTT ATP protect	ALDH1A1 inh	IMPase Li cell	HTT aggregate	IMPase inh
CC(C)C[C@@H](CC(=O)N[C@H](CC(=O)N[C@@H]1CCNC[C@H]1C(=O)N[C@H](CC(=O)N[C@@H](CCC(=O)O)CC(=O)O)CC(C)C)C(C)C)NC(=O)[C@@H]1CCCC[C@H]1N	-	-[1.9 µM]	?	-	.	.
Cc1c(C(=O)NCc2ccc3c(c2)OCO3)sc2nc(-c3ccc(F)cc3)cn12	-	-	-	-	0.89µM	-
CC(=O)c1sc(NC(=O)COc2ccccc2)nc1C	.	-	?	10µM	-	.
CC(C)Cn1c(-c2csc3ccccc23)n[nH]c1=S	?	-	?	-	-	-
COc1ccc(N=CC2=C(O)CC(c3ccccc3)CC2=O)c(OC)c1 (stereo not drawn)	-	.	14.1µM	-	-	.
COc1cc(C2NC(=S)NC(c3ccccc3)=C2C(C)=O)cc(Cl)c1OCC(=O)O (stereo not drawn)	-	-	?	-	-	-
c1csc(C(c2nnnn2C2CCCCC2)N2CCN(c3nc4ccccc4s3)CC2)c1 (stereo not drawn)	-	-[10 µM]	-	-	-	-[0.369 µM]
Cc1ccccc1N1CCN(Cc2nc(Cc3ccccc3)no2)CC1	.	.	-	-	.	.
CC(C)c1ccc(CN(C(=O)/C=C/c2ccco2)C2CCS(=O)(=O)C2)cc1 (stereo not drawn)	.	-[10 µM]	17.8µM	.	-[9.22 µM]	.
CCn1c(N2CCN(CC(=O)c3c[nH]c4ccccc34)CC2)nc2c1c(=O)[nH]c(=O)n2C	-	-	22µM	-	-	-
CCOC(=O)Cc1nnc(NC(=O)C2CCCCC2)s1	.	.	-	-	.	.
COc1cc2c(cc1NC(=O)CN1CCN(S(=O)(=O)c3ccc(C)cc3)CC1)oc1ccccc12	?	-	-	?	-	?
Cc1cccc(N2CCN(Cc3cc(=O)n4ccsc4n3)CC2)c1C	-	-	-	-	-	-
C(=C\c1ccccc1)/CSc1nnc(-c2ccncc2)n1Cc1ccco1	-	-	?	-	-	-
CCCN(c1ccc(C(C)C)cc1)S(=O)(=O)c1ccc2c(c1)CCN2C(=O)CC	.	.	.	.	.	-
CCCCc1nc2c(c3c1C[C@H](C)OC3)CN(S(=O)(=O)c1ccc(C)cc1)CC2	-	-[10 µM]	-[13.5 µM]	-	.	.
CC(NC(=O)c1ccccc1)(C(=O)O)C(=O)O	-	-[10 µM]	-[13.5 µM]	-	.	.
COc1cc(C)c(NC(=S)Nc2ccc(Cl)c(Cl)c2)cc1OC	16µM	?	8.9µM	-	?	-
O=C(CCCc1ccccc1)NCCC1=CCCCC1	.	-	?	-	-[9.22 µM]	.
COc1ncc2nc(-c3cn(C)c4ccccc34)c(=O)n(C)c2n1	.	-	?	-	.	.
COc1ccc2cc(CN(CC3CCCO3)C(=S)Nc3ccccc3)c(=O)[nH]c2c1 (stereo not drawn)	.	-[10 µM]	7.08µM	-	-[9.22 µM]	.
CC(=O)CCn1cc([N+](=O)[O-])nc1C	.	-[10 µM]	.	.	-[9.22 µM]	.
Fc1ccc(/C=C2\CCCC3=C2NC(=S)NC3c2ccc(F)cc2)cc1 (stereo not drawn)	25µM	-[10 µM]	?	-	-	.
COC(=O)N1CCC2(CCCN(C(=O)Nc3cccc(C#N)c3)C2)CC1	-	-	-	-	.	.
c1ccc(CSc2nnnn2-c2cccc3ccccc23)nc1	-	-	20µM	?	-	-
SMILES	HPGD inh	HTT ATP protect	ALDH1A1 inh	IMPase Li cell	HTT aggregate	IMPase inh
Oc1ccccc1C(Nc1nccs1)c1ccc2cccnc2c1O (stereo not drawn)	.	-[10 µM]	.	.	-[9.22 µM]	.
COc1cc2c(cc1O)CCN[C@@]21CS[C@H]2c3c(OC(C)=O)c(C)c4c(c3C(COC1=O)N1C2C2c3c(cc(C)c(OC)c3O)CC([C@@H]1O)N2C)OCO4 (stereo partly drawn)	.	-	.	.	0.0025µM	.
O=C(c1cccc(F)c1)N1CCC2(CCCN(c3ccccn3)C2)CC1	-	-	?	-	.	.
COc1ccc(NS(=O)(=O)c2cc(S(C)(=O)=O)ccc2C)cc1	-	-[10 µM]	28µM	-	-	.
CCN(CC)CC(=O)c1ccc(-c2ccccc2)cc1	-	-[10 µM]	?	-	-	-
CCOC(=O)C1(CCCc2ccccc2)CCN(C(=O)c2ccoc2)CC1	.	-	3.98µM	-	-	.
CCCn1nnnc1SCC(=O)NCc1ccc2c(c1)OCO2	-	-[10 µM]	?	-	0.016µM	-
COc1ncnc2c1NC1=C(S2)C(=NCCC(=O)O)CC(C)(C)C1	.	-	5µM	.	-	-
Cc1cc(NC(=O)CSc2nnc(NC(=O)C3CC(=O)N(c4ccccc4C)C3)s2)no1 (stereo not drawn)	-	-[10 µM]	20µM	?	-	.
O=C(NCc1ccco1)c1ccc(S(=O)(=O)N2CCCCC2)cc1	.	-[10 µM]	-	-	-[9.22 µM]	.
CC(C)CC(NC(=O)c1ccc(Cl)cc1)C(=O)OCc1cc([N+](=O)[O-])cc2c1OCOC2 (stereo not drawn)	-	-[10 µM]	?	-	-	.
CCc1c(C)[nH]n(-c2nc(-c3cccc([N+](=O)[O-])c3)cs2)c1=O	-	.	14µM	-	-	.
CCOc1ccc(-c2cc(OC(=O)c3ccccc3)c3c(C)oc(C)c3c(=O)c2)cc1	.	.	.	.	.	-
Cc1ccc(NC(=O)Cn2cccc2)cc1Cl	16µM	-[10 µM]	11µM	-	-	-
COc1cc(/C=C2\C(=O)N(CCC#N)N=C2C)c(Br)cc1OC(C)C	8.9µM	-[10 µM]	-	-	-	-
Nc1c(S(=O)(=O)c2cccs2)c2nc3ccccc3nc2n1CC1CCCO1 (stereo not drawn)	?	.	?	-	0.0022µM	-
CCCC12CN3CCN(CC(C3)/C1=N\NC(=O)c1ccccc1N)C2	?	-[10 µM]	?	-	-	-
CCC(C)C(=O)Nc1ccc(OC)cc1OC (stereo not drawn)	-	-	-	-	-	-
Clc1ccccc1-c1nccc(NCc2cccs2)n1	.	-	14µM	-	.	.
O=C(O)CSC1CC(=O)N(c2cccc(Cl)c2)C1=O (stereo not drawn)	-	-	10µM	-	-	-
COCCCN1C(=O)C(O)=C(C(=O)c2ccc(C)o2)C1c1cccc(Br)c1 (stereo not drawn)	-	-	-	10µM	-	?
CO[C@H]1C[C@@H]2C[C@H](O)C[C@@H](CC(=O)O[C@@H](/C=C\CC(C)C)C[C@@H]3CC[C@H](C)[C@@H](C1)O3)O2	.	?	-[13.5 µM]	.	.	.
COc1ccc(/C(N)=N/OC(=O)Cc2ccc(OC)c(OC)c2)cc1	.	-	7.9µM	.	?	-
O=C1N=C2SCCN2C(=O)C1Cc1ccc(Cl)cc1 (stereo not drawn)	.	-	.	.	-	.
Cc1ccc(C2C(C(=O)c3ccco3)=C(O)C(=O)N2c2nnc(C)s2)cc1 (stereo not drawn)	-	-	-	10µM	-	?
COc1cc(NC(=S)Nc2ccc(Br)cc2Cl)c(OC)cc1Cl	-	-[10 µM]	28µM	-	-	-
